From the supplement of paper PMC7156485
± gives the standard deviation of the averaged measurements.

tested on: TDF; test: cell number relative to DMSO (% of DMSO); higher = more cells (less growth inhibition / toxicity); settings: concentration: 10 µM; 24 h
Procedure, shortened: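 H1.0 nuclear intensity or cell number is expressed as percent of the plate control, with the median of replicates taken. HCC1569 and TDF cells were treated with compounds at 10 µM for 24 h at 37 °C, in triplicate, then fixed and immunostained for H1.0 with DAPI as a nuclear stain. HCC1569 values were smoothed to correct for positional effects.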
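Further: TDF denotes transformed human dermal fibroblasts of mesenchymal origin.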

SMILES	cell number
COc1ccccc1N1CCN(CCCNc2cc(=O)n(C)c(=O)n2C)CC1.Cl [Urapidil hydrochloride]	102
CN[C@H](CC(=O)O)C(=O)O [N-Methyl-D-aspartic acid]	109
CN(C)C(=O)COC(=O)Cc1ccc(OC(=O)c2ccc(N=C(N)N)cc2)cc1.CS(=O)(=O)O	115
Nc1nc(Cl)nc2c1ncn2C1OC(CO)C(O)C1F (stereo not given) [Clofarabine]	45.3
O=C1NC(=O)C(c2cn(CCCn3ccnc3)c3ccccc23)=C1Nc1ccccc1 [PKCb Inhibitor]	113
Cc1cc(C2CCCCC2)n(O)c(=O)c1.NCCO [Ciclopirox ethanolamine]	58.8
COc1ccc(CC(N)C(=O)NC2C(CO)OC(n3cnc4c(N(C)C)ncnc43)C2O)cc1 (stereo not given) [Puromycin]	99.2 ± 15
CN(C)c1cc2c(Nc3ccc4c(cnn4Cc4ccccc4)c3)ncnc2cn1	90.4
CCCC[C@@H](C=O)NC(=O)[C@H](CC(C)C)NC(=O)[C@H](CC(C)C)NC(C)=O	32.2
CCC(NC(C)C)C(O)c1ccc(O)c2[nH]c(=O)ccc12.Cl (stereo not given) [Procaterol.HCl]	105
CC(C=CC=C(C)C=CC1=C(C)CCCC1(C)C)=CC=CC=C(C)C=CC=C(C)C=CC1=C(C)CCCC1(C)C	106
Cl.Cl.OCCN1CCN(CCC=C2c3ccccc3Sc3ccc(C(F)(F)F)cc32)CC1 [cis-(Z)-Flupenthixol dihydrochloride]	102
CC(C)(O)CCC(O)C(C)(O)C1CCC2(O)C3=CC(=O)C4CC(O)C(O)CC4(C)C3CCC12C (stereo not given)	97
CCCCCCC=CCCCCCCCCC(=O)O [10(Z)-Heptadecenoic acid]	95.4
Cl.NCCCC(N)(C(=O)O)C(F)F (racemic) [DL-alpha-Difluoromethylornithine hydrochloride]	111
Oc1cc(O)cc(/C=C/c2ccc(Br)cc2)c1 [5-[(E)-2-(4-bromophenyl)ethenyl]-1,3-benzenediol]	98.8
CCCCCC=CCC=CCC=CC=CC(O)CCCC(=O)O (stereo not given)	103
Br.Oc1ccc(C2CNCCc3c2cc(O)c(O)c3Cl)cc1 (stereo not given) [Fenoldopam bromide]	100
O=C(O)[C@H]1C[C@H](C(=O)O)N1 (relative stereo) [trans-Azetidine-2,4-dicarboxylic acid]	106
O=C(Nc1ccc(Cl)cc1)Nc1cccc(-c2cccc(N3CCCC3)n2)c1	87.5

SMILES	cell number
Cl.NC1(C(=O)O)CC1 [1-Aminocyclopropanecarboxylic acid hydrochloride]	102
CCC(=C(c1ccccc1)c1ccc(OCCN(C)C)cc1)c1ccccc1 [Tamoxifen]	99.1
COc1cc2ncnc(Nc3ccc(F)c(Cl)c3)c2cc1OCCCN1CCOCC1	101
COc1c(O)cc(O)c2c(=O)cc(-c3ccccc3)oc12 [Wogonin]	98.7
COc1cc2nc(N(C)CCCNC(=O)C3CCCO3)nc(N)c2cc1OC (stereo not given) [Alfuzosin]	96.5
NCCCC(O)(P(=O)([O-])O)P(=O)(O)O [Alendronate]	102
CC1(C)CCCC(C)(C2CCC3(C)C2C(O)CC2C4(C)CCC(O)C(C)(C)C4C(O)CC23C)O1 (stereo not given) [Panaxatriol]	93.4
c1ccc(C(OC2CCN(CCCc3nn[nH]n3)CC2)c2ccccc2)cc1 [4-(benzhydryloxy)-1-[3-(1H-tetraazol-5-yl)propyl]piperidine]	102
Cl.N=c1c[n+](N2CCOCC2)[n-]o1 [3-Morpholinosydnonimine hydrochloride]	108
CN(C)CCC(CSc1ccccc1)Nc1ccc(S(=O)(=O)NC(=O)c2ccc(N3CCN(Cc4ccccc4-c4ccc(Cl)cc4)CC3)cc2)cc1[N+](=O)[O-] (stereo not given)	106
CNCCC(Oc1ccccc1C)c1ccccc1 (stereo not given) [Tomoxetine]	112
CC[C@H](C)C(=O)O[C@H]1C[C@H](O)C=C2C=C[C@H](C)[C@H](CC[C@@H](O)C[C@@H](O)CC(=O)[O-])[C@H]21.[Na+]	93.2
Clc1ccc(COC(Cn2ccnc2)c2ccc(Cl)cc2Cl)c(Cl)c1 (stereo not given) [Miconazole]	110
CC1=CC(=O)C2=C(C)CCC3C(C)C(=O)OC3C12 (stereo not given) [Leucomisine]	111
Cl.Oc1ccc(C2CNCCc3c2cc(O)c(O)c3Cl)cc1 (stereo not given) [Fenoldopam.HCl]	97.8
CC(=O)c1ccc(N2CCOCC2)cc1O [DNA-PK Inhibitor III]	93.9
CC1=C(C(=O)O)N2C(=O)C(NC(=O)C(N)C3=CCC=CC3)C2SC1 (stereo not given) [Cephradine]	115
C=C(CC)C(=O)c1ccc(OCC(=O)O)c(Cl)c1Cl [Ethacrynic Acid]	101
CC(C)(S)[C@H](N)C(=O)O [L-Penicillamine]	102
CC(C=CC1=C(C)CCCC1(C)C)=CC=CC(C)=CC(=O)O [Retinoic acid]	102
